# Experimental data taken from PubChem BioAssay.
# Calls of active or inactive are those of the source.
# Key:
# Albumin (Bos taurus) = Albumin (Bos taurus) (UniProt P02769); assay: compounds binding labelled BSA control protein – biochemical, small-molecule microarray, Alexa647 label, 635/667 nm fluorescence, artefact control for SMM control protein annotation, profiling panel (AID 1118); conditions: BSA-A647 binding, fluorescence 635 nm, higher = more signal;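 note: score merges 667 nm emission intensity and signal-to-noise per printed compound spot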
# [1] = probe aXIP binding to arrayed compounds – biochemical, NeuroSMM set, 635/667 nm fluorescence, primary screen (AID 1119); conditions: small-molecule microarray, higher = more signal, called active from +8 up or from −8 down;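 note: probe is the protein aXip251-270 applied at 1 µg/mL to compound-printed slides; binding of probe to printed compounds measured as 667 nm fluorescence plus signal to noise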
# [2] = probe aNOTCH3 binding on compound microarray – biochemical, small-molecule microarray, 635/667 nm fluorescence, primary screen (AID 1120); conditions: higher = more signal;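 note: probe is a biotin-tagged antibody raised against NOTCH3 rather than NOTCH3 protein; score merges spot fluorescence near 667 nm with spot signal to noise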
# [3] = probe aNOTCH2 binding on compound microarray – biochemical, small-molecule microarray, 635/667 nm fluorescence, primary screen (AID 1121); conditions: higher = more signal;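 note: score merges feature fluorescence read at 667 nm with its signal to noise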
# [4] = target: Carbonic anhydrase 2 (Homo sapiens) (UniProt P00918); assay: compounds binding carbonic anhydrase 2 – biochemical, small-molecule microarray, Alexa647-labelled CAII, profiling panel (AID 1122); conditions: CAII-A647 binding fluorescence, higher = more signal
# [5] = COS7 lysate on small-molecule microarray, probe aHis, 635 nm (AID 1123); conditions: COS7 cell lysate, fluorescence, higher = more signal;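 note: z-score combines 667nm fluorescence intensity with signal-to-noise per printed compound spot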
# [6] = probe aLAP1 signal on lysate-treated microarray – cell lysate, small-molecule microarray, COS7 lysate, primary screen (AID 1124); conditions: probe aLAP1, fluorescence, higher = more signal;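 note: lysate comes from COS7 cells expressing LAP1 and is applied at 0.3 µg/mL; score merges spot fluorescence near 667 nm with signal-to-noise over triplicate slides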
# Sam68 (KHDRBS1) = assay: compounds binding KHDRBS1 protein – biochemical, small-molecule microarray, 635 nm fluorescence, primary screen (AID 1125); conditions: higher = more signal;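 note: score merges 667 nm channel intensity with signal to noise over triplicate slides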
# [7] = tested on: Chordin-like protein 2 (CHRDL2); assay: compounds binding chordin-like 2 – biochemical, small-molecule microarray, 635 nm fluorescence, primary screen (AID 1126); conditions: fluorescence 635 nm, higher = more signal;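 note: printed compound slides probed with Chrdl2 protein at 4 µg/mL for 1 h at 4 C; score merges 667 nm emission intensity with signal to noise over three replicate slides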
# [8] = target: Concanavalin-A (Canavalia ensiformis) (UniProt P02866); assay: compounds binding concanavalin A lectin – biochemical, small-molecule microarray, Alexa647 label, 635 nm, artefact control for SMM control protein annotation, primary screen (AID 1127); conditions: ConA-A647 binding fluorescence, higher = more signal;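 note: z combines 667 nm emission intensity with signal-to-noise across three replicate slides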
# [9] = compounds binding Alexa647 anti-His antibody – biochemical, small-molecule microarray, 635 nm fluorescence, artefact control for SMM control protein annotation, primary screen (AID 1128); conditions: higher = more signal;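 note: score merges feature fluorescence with signal-to-noise for each printed compound spot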
# [10] = tested on: Human papillomavirus type 1a E7 protein (residues 1-88); assay: HPV1a E7 small-molecule binders, primary screen, biochemical, small-molecule microarray, residues 1-88, 635 nm (AID 1129); conditions: small-molecule microarray binding, fluorescence 635 nm; higher = more signal
# [11] = target: Focal adhesion kinase 1 (Homo sapiens) (UniProt Q05397); assay: PTK2 protein binding on printed compound slides – biochemical, small-molecule microarray, 635/667 nm fluorescence, BSA, DTT, primary screen (AID 1130); conditions: 635 nm fluorescence, higher = more signal;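 note: composite of spot emission at 667 nm and signal to noise over triplicate slides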
# [12] = tested on: Fibrinogen (Alexa647-labelled); assay: Alexa647-fibrinogen binding to printed small molecules – biochemical, small-molecule microarray, 635/667 nm fluorescence, artefact control for SMM control-protein annotation, profiling panel (AID 1131); conditions: fibrinogen-A647 binding fluorescence, higher = more signal;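 note: z-score merges 667 nm fluorescence with per-spot signal-to-noise over triplicate slides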
# [13] = target: Follistatin (Homo sapiens) (UniProt P19883); assay: FST protein binding to printed compounds – biochemical, small-molecule microarray, 635/667 nm fluorescence, primary screen (AID 1132); conditions: 635 nm fluorescence, higher = more signal
# [14] = target: Fibroblast growth factor 2 (Homo sapiens) (UniProt P09038); assay: basic fibroblast growth factor binding to printed compounds – biochemical, small-molecule microarray, 635/667 nm fluorescence, primary screen (AID 1133); conditions: FGF2, fluorescence 635/667, higher = more signal
# [15] = JC-1 mitochondrial potential readout, lung cancer cells – cell-based, A549, JC-1 fluorescence, basal, 24 h, 100 nL, profiling panel (AID 1138); conditions: higher = more signal;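 note: A549 lung adenocarcinoma cells under basal conditions with no added stimulus; test concentration not given here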
# Lefty1 = Lefty1 protein binding to printed compounds – biochemical, small-molecule microarray, 635/667 nm fluorescence, primary screen (AID 1139); conditions: fluorescence 635/667, higher = more signal
# [16] = tested on: wheat germ agglutinin (Triticum aestivum), Alexa647-labelled; assay: Alexa647-WGA lectin binding to printed small molecules – biochemical, small-molecule microarray, 635/667 nm fluorescence, artefact control for SMM control-protein annotation, profiling panel (AID 1140); conditions: WGA-A647 binding, 635 nm fluorescence, higher = more signal;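 note: score merges 667 nm feature emission with signal to noise over triplicate slides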
# [17] = target: Luciferin 4-monooxygenase (Photinus pyralis) (UniProt P08659); assay: inhibition of purified Photinus pyralis luciferase – biochemical, luminescence, purified enzyme, 2006 set, primary screen (AID 1141); conditions: purified firefly luciferase, SteadyGlo luminescence, 30 min; higher = more signal, called active from +8 up or from −8 down;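 note: cell-free assay with purified firefly luciferase at 100 ng per well in PBS; test concentration not given here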
# Chain of Luciferin 4-monooxygenase (Photinus pyralis) (P08659 whole entry, looked up): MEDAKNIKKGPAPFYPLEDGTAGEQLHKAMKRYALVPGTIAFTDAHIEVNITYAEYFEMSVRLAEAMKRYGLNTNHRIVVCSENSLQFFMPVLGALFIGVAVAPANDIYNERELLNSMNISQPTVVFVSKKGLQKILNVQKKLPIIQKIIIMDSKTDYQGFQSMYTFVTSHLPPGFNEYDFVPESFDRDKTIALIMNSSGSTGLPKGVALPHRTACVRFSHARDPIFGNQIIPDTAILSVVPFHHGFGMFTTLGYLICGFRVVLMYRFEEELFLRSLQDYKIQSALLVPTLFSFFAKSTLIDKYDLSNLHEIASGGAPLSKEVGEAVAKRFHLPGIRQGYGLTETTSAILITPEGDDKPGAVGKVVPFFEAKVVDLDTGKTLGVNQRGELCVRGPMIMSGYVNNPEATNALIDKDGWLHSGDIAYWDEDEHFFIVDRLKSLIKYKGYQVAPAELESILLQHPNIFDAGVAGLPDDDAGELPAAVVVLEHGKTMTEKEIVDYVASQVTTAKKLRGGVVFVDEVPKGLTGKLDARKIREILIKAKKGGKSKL
# Chain of Follistatin (Homo sapiens) (P19883 whole entry, looked up): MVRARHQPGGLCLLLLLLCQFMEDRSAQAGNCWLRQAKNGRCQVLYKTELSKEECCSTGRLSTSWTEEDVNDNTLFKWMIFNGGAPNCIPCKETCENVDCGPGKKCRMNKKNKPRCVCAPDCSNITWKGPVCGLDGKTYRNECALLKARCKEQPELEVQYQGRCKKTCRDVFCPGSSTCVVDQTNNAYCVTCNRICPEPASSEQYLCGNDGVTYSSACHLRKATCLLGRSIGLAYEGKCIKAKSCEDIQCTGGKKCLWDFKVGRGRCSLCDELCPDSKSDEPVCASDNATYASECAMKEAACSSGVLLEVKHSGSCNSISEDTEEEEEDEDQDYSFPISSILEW
# Chain of Concanavalin-A (Canavalia ensiformis) (P02866 whole entry, looked up): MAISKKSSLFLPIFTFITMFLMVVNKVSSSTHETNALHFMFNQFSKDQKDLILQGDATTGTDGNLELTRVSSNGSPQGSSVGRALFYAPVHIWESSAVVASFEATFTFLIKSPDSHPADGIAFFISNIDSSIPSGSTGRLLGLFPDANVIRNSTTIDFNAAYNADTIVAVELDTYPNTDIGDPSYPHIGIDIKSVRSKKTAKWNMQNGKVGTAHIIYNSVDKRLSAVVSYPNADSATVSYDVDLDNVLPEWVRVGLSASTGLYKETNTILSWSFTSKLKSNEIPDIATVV
# Chain of Focal adhesion kinase 1 (Homo sapiens) (Q05397 whole entry, looked up): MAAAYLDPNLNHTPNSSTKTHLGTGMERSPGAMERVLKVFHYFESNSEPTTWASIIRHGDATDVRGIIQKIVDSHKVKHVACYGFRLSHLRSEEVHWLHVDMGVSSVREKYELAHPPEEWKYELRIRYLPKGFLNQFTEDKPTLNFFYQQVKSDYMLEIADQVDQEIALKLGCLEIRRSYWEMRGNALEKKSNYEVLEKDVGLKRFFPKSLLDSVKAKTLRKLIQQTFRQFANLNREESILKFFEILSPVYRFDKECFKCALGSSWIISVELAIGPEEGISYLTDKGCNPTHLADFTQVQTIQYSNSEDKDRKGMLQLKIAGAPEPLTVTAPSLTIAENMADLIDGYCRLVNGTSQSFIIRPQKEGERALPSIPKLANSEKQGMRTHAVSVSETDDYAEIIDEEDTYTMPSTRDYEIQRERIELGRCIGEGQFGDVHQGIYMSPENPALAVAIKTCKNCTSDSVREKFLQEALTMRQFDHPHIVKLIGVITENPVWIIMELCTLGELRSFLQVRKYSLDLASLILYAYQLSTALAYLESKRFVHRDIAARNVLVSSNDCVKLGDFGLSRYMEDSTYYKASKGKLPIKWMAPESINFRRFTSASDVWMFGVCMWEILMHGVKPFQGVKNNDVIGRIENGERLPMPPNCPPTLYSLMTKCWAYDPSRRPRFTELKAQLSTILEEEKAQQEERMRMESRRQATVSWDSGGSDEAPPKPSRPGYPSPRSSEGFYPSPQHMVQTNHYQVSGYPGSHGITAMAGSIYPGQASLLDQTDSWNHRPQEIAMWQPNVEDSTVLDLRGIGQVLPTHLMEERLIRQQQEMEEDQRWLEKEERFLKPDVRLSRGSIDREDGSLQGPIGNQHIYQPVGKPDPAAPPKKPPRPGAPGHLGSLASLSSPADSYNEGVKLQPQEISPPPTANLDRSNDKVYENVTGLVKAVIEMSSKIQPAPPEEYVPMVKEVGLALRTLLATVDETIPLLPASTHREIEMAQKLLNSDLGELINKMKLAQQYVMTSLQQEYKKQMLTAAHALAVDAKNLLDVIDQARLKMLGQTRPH
# Chain of Albumin (Bos taurus) (P02769 whole entry, looked up): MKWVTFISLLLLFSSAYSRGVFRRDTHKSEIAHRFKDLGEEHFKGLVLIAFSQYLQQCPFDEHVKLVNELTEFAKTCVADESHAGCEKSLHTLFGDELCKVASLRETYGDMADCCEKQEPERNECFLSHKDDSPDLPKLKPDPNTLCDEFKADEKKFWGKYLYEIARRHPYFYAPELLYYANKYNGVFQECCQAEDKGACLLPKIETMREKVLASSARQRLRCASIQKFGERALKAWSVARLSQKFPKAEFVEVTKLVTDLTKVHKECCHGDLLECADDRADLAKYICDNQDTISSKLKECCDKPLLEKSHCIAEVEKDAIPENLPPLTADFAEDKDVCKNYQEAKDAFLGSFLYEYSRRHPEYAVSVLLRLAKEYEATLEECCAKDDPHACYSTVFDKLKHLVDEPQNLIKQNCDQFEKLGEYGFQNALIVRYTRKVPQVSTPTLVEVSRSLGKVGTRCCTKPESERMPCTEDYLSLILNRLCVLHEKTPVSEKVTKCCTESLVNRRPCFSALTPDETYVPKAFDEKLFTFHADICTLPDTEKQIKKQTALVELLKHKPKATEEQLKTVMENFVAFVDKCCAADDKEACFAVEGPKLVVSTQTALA
# Chain of Fibroblast growth factor 2 (Homo sapiens) (P09038 whole entry, looked up): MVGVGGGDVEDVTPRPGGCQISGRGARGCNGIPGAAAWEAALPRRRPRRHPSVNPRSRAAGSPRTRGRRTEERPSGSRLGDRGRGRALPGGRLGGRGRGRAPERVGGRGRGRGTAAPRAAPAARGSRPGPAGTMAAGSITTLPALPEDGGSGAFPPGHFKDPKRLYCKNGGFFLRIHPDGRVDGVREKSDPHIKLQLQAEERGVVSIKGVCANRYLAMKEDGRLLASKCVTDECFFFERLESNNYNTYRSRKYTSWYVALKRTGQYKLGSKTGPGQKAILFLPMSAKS
Compound,composite z-score (Albumin (Bos taurus)),composite Z-score [1],composite z-score [2],composite z-score [3],composite z-score [4],composite z-score [5],composite z-score [6],composite z-score (Sam68 (KHDRBS1)),composite z-score [7],composite z-score [8],composite z-score [9],composite z-score [10],composite z-score [11],composite z-score [12],composite z-score [13],composite z-score [14],z-score [15],composite z-score (Lefty1),composite z-score [16],z-score [17]
COc1ccc([Si](C)(C)[C@H]2[C@H](CCn3cc(CCO)nn3)O[C@@]3(C(=O)N(Cc4ccc(N5C(=O)c6cccc7cccc5c67)cc4)c4ccccc43)[C@@H]2C)cc1,0.627,-0.777 (inactive),0.0996,-0.14,0.345,1.04,0.303,1.29,0.628,0.962,1.12,1.2,0.379,0.431,1.23,0.949,-0.932,1.31,0.578,0.303 (inactive)
CCCc1cccc(=O)o1,0.387,-0.75 (inactive),-0.0665,-0.127,0.43,0.897,0.359,0.699,0.221,0.828,0.439,0.799,0.106,0.915,0.793,0.223,0.352,0.614,0.782,2.08 (inactive)
CC(C)N1CC=CC23O[C@@H]4C=CCCOC(=O)C4[C@H]2C(=O)N(CCO)[C@@H]3C1=O (stereo not given in full),0.0894,-0.455 (inactive),-0.305,-0.125,0.763,-0.548,0.199,-0.354,-0.414,0.172,-0.517,-1,-0.482,-0.288,-0.194,-0.205,-0.467,0.0404,0.459,0.697 (inactive)
C=C(/C(=C/C[C@@H](OC(=O)c1ccncc1)c1ccccc1OCCO)c1cc(C(=O)OC)ccc1OC)C(C)C,0.359,-0.0951 (inactive),0.138,-0.0895,0.676,1.75,0.457,1.25,0.0435,0.474,0.0652,1.2,0.378,-0.325,0.64,0.806,3.35,0.782,0.986,-1.47 (inactive)
C=CCN1C(=O)[C@@]2(O[C@@H](CCn3cc([C@H](O)c4ccccc4)nn3)[C@H]([Si](C)(C)c3ccc(OC)cc3)[C@H]2C)c2ccccc21,0.205,0.363 (inactive),0.221,-0.151,0.499,0.422,0.572,1.08,0.333,1.01,0.351,1.14,0.287,0.371,1.18,0.761,0.493,1.2,0.875,0.586 (inactive)
O=C1C2C=CC(C(O)c3cc(C(F)(F)F)cc(C(F)(F)F)c3)N(Nc3ccc([N+](=O)[O-])cc3)C2C(=O)N1c1ccccc1 (stereo not given),0.888,-0.311 (inactive),0.37,-0.0523,0.616,2.74,-0.0967,1.33,-0.298,1.15,0.338,1.24,0.681,1.02,1.05,0.4,-0.953,0.953,0.599,0.833 (inactive)
[N-]=[N+]=NCc1ccccc1[C@H]1OC(c2ccc(OCCCO)cc2)=N[C@@]1(CCS(=O)(=O)c1ccccc1)C(N)=O,0.736,0.0553 (inactive),0.302,0.123,0.878,3.31,1.71,1.3,-0.0208,1.2,2.08,1.18,0.238,1,1.18,1.26,-1.14,-0.456,1.16,-3.95 (inactive)
O=C(NC1CC1)[C@@H]1c2ccccc2C(=O)N(Cc2ccccc2)[C@H]1c1ccc(CO)cc1,0.0082,0.081 (inactive),-0.272,-0.127,0.698,2.72,1.36,0.372,-0.346,0.38,0.522,0.802,-0.747,0.497,0.665,0.483,2.09,0.626,0.905,0.017 (inactive)
C=C(COC)/C(=C/C[C@@H](OC(=O)c1ccncc1)c1ccc(CO)o1)c1cnc2ccccc2c1,0.516,1.35 (inactive),0.412,-0.14,0.951,0.831,0.589,1.3,1.47,1.23,1.87,1.22,0.268,0.973,1.47,1.61,-0.557,1.67,1.56,-2.96 (inactive)
